From PubChem BioAssay (Tox21)
Where “and” joins values, the source holds several entries; their conditions need not be identical. Identical values can stand only once. Inconclusive results are not listed. A call without a number means that no potency is given here. Calls of active or inactive are those of the source. Unless noted, calls come from the whole dose curve; as a rule, active = well fitted curve in the direction sought with a large enough effect in the repeat runs; inconclusive = weak or mixed curves; inactive = no such curve, though single readings can be large; an effect the other way counts as inactive or inconclusive.

Experiments:
[1] = qHTS assay to identify small molecule antagonists of the estrogen related receptor (ERR) signaling pathway from Tox21 library - cell viability counter screen (AID 1224834); note: nearly all actives have a fitted effect of over 30% in size
Outline: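 ERR reporter cells, 2,000 per well, rested 6 h, then exposed to compound in DMSO for 17.5 hours at 37 C. Viability read as fluorescence after 30 min with CellTiter-Fluor.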

[2] = molecular target: Luciferin 4-monooxygenase (Photinus pyralis) (UniProt P08659); assay: qHTS assay to identify small molecule inhibitors of firefly luciferase (AID 1224835); note: series mostly up to about 120 µM; nearly all actives have a fitted effect of over 25% in size
Outline: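 Quantitative HTS format; KM concentrations of both substrates. Purified P. pyralis FLuc activity quantified from luminescence images.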

[3] = qHTS assay to identify small molecule agonists of the constitutive androstane receptor (CAR) signaling pathway - cell viability counter screen (AID 1224836); note: series mostly up to about 92 µM; nearly all actives have a fitted effect of over 45% in size
Outline: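 HepG2 cells stably carrying hCAR and a CYP2B6-2.2kb reporter; 15-concentration compounds plus PK11195 (final 0.75 uM), 23 hr at 37 C/5% CO2. Viability read by CellTiter-Fluor fluorescence.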

[4] = qHTS assay to identify small molecule antagonists of the constitutive androstane receptor (CAR) signaling pathway - cell viability counter screen (AID 1224837); note: series mostly up to about 92 µM; nearly all actives have a fitted effect of over 45% in size
Outline: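 HepG2 cells stably carrying hCAR and CYP2B6-2.2kb reporter, stimulated with 50 nM CITCO and compounds at 15 concentrations for 23 h at 37 C. Viability measured by CellTiter-Fluor fluorescence.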

[5] = qHTS assay to identify small molecule antagonists of the estrogen related receptor signaling pathway with the pleiotropic PPARgamma coactivator (PGC) from Tox21 10K library - cell viability counter screen (AID 1224840; active = well fitted cell-killing curve with a large enough effect in the repeat runs, not every such curve was filed as active; note: nearly all actives have a fitted effect of over 40% in size)
Outline: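 PGC/ERR cells (2,000/well) plated 6 h, then compound-treated for 17.5 h at 37 C. Viability measured by CellTiter-Fluor fluorescence after 30 min at 37 C, multiplexed with the pathway assay.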

[6] = molecular target: Thyrotropin receptor (Homo sapiens) (UniProt P16473); assay: qHTS assay to identify small molecule agonists of the thyroid stimulating hormone receptor (TSHR) signaling pathway (AID 1224843; calls by dose curve; note: nearly all actives have a fitted effect of over 45% in size)
Outline: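 Cell line HEK293 with TSHR; density 800/well. Exposure 30 min RT. Readout HTRF cAMP (cAMP-d2/anti-cAMP-cryptate), 1 h RT before reading.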

[7] = qHTS assay to identify small molecule agonists of the hypoxia (HIF-1) signaling pathway - cell viability counter screen (AID 1224844; calls by dose curve; note: nearly all actives have a fitted effect of over 50% in size)
Outline: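 HRE-bla ME-180 cells, 2,000/well in 0.5% dialyzed FBS medium, treated 17 h at 37C with compounds. Viability read in the same wells as the bla reporter, by CellTiter-Glo luminescence after 30 min at room temperature.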

[8] = qHTS assay to identify small molecule agonists of H2AX (AID 1224845; active = well fitted activation curve with a large enough effect in the signal ratio in the repeat runs, not every such curve was filed as active; the % refers to the signal ratio)
Outline: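 Wild-type CHO-K1 cells plated overnight, then exposed 3 hr at 37C to compounds at 15 concentrations (0.76% DMSO). Lysed, then HTRF anti-pH2AX(S139)-cryptate/anti-H2AX-d2 detection after 24 hr at room temperature; emissions 665 and 620 nm.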

[9] = qHTS assay to identify small molecule agonists of the hypoxia (HIF-1) signaling pathway (AID 1224846; active = well fitted activation curve with a large enough effect in the signal ratio in the repeat runs, not every such curve was filed as active; the % refers to the signal ratio)
Outline: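 HRE-bla ME-180 beta-lactamase reporter cells in medium with 0.5% dialyzed FBS, pre-incubated 5 h then exposed to compounds 17 h at 37C, 5% CO2; reporter induction read with CCF4-AM FRET substrate.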

[10] = qHTS assay to identify small molecule agonists of H2AX - cell viability counter screen (AID 1224847; calls by dose curve; note: top concentration of the series differs between compounds; nearly all actives have a fitted effect of over 30% in size)
Outline: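 CHO-K1 cells plated overnight at 37C, then exposed 3 h at 37C to compounds at 15 concentrations (0.76% DMSO final). Viability by CellTiter-Glo luminescence after 30 min at room temperature.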

[11] = qHTS RealTime-Glo MT Cell Viability Assay in HepG2 cells - 24 hour (AID 1224867); note: nearly all actives have a fitted effect of over 50% in size
Outline: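 Cells + NanoLuc/prosubstrate dispensed (600 cells/well) → 5 h at 37 C/5% CO2 → compounds in DMSO transferred → 40 h incubation at 37 C, luminescence read at 0, 8, 16, 24, 32, 40 h.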

[12] = qHTS RealTime-Glo MT Cell Viability Assay in HEK293 cells - 32 hour (AID 1224868); note: nearly all actives have a fitted effect of over 50% in size; note: potency is the fitted concentration of half-maximal effect
Outline: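 Tox21 10K qHTS, HEK293, 600 cells/well, RealTime-Glo reagent co-dispensed with cells; 5 h preincubation, compound by pintool, 37 C, luminescence at 0–40 h.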

[13] = A CellTox Green Cytotoxicity Assay to monitor cytotoxicity in HEK293 cells - 0 hour (AID 1224869); note: nearly all actives have a fitted effect of over 50% in size
Outline: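 HEK293 cells, 600/well, were preincubated 5 hours and then exposed to compounds at 37 C for up to 40 hours. A cell-impermeant cyanine dye staining dead-cell DNA was read by fluorescence at 0, 8, 16, 24, 32 and 40 h time points.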

[14] = qHTS RealTime-Glo MT Cell Viability Assay in HepG2 cells - 40 hour (AID 1224870); note: nearly all actives have a fitted effect of over 50% in size
Outline: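 HepG2 cells mixed with RealTime-Glo MT reagents (NanoLuc plus cell-permeant prosubstrate) were seeded at 600 cells/well, incubated 5 h at 37 C/5% CO2, then pinned with compounds in DMSO; nonlytic luminescence tracked viability during 40 h treatment.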

[15] = qHTS assay to identify small molecule antagonists of the estrogen related receptor signaling pathway with the pleiotropic PPARgamma coactivator (PGC) from Tox21 10K library (AID 1224841; call rule not given here)
Outline: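 PGC/ERR cell line, 2,000 cells/well, pre-incubated 6 hours at 37 C, then exposed to compounds for 18 hours at 37 C; luciferase read with One-Glo luminescence after 30 min at room temperature.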

[16] = qHTS assay to identify small molecule agonists of the estrogen related receptor signaling pathway with the pleiotropic PPARgamma coactivator (PGC) from Tox21 10K library (AID 1224842); note: nearly all actives have a fitted effect of over 15% in size
Outline: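 PGC/ERR reporter cells (NTP line) were seeded 2,000 per well, rested 6 h at 37 C/5% CO2, then pin-dosed with compounds in DMSO for 18 h at 37 C; luciferase read by One-Glo luminescence after 30 min at room temperature.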

[17] = qHTS assay to identify small molecule antagonists of the estrogen related receptor (ERR) signaling pathway from Tox21 library (AID 1224848); note: nearly all actives have a fitted effect of over 50% in size
Outline: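 Screening used an ERR reporter line supplied by NTP, exposed for 18 h at 37 C to library compounds delivered in DMSO. Signal was luciferase luminescence developed with ONE-Glo at room temperature for 30 min.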

[18] = molecular target: Nuclear receptor subfamily 1 group I member 3 (Homo sapiens) (UniProt Q14994); assay: qHTS assay to identify small molecule antagonists of the constitutive androstane receptor (CAR) signaling pathway (AID 1224838); note: nearly all actives have a fitted effect of over 40% in size
Outline: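 HepG2 cells stably carrying hCAR and a CYP2B6-2.2kb luciferase reporter, seeded 4 hrs before compound (15 concentrations). Stimulated with 50 nM CITCO for 24 hr at 37 C. ONE-Glo luminescence read after 30 min at room temperature.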

[19] = molecular target: Nuclear receptor subfamily 1 group I member 3 (Homo sapiens) (UniProt Q14994); assay: qHTS assay to identify small molecule agonists of the constitutive androstane receptor (CAR) signaling pathway (AID 1224839); note: series mostly up to about 92 µM; nearly all actives have a fitted effect of over 15% in size
Outline: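 HepG2 cells stably co-transfected with hCAR and a CYP2B6-2.2kb luciferase reporter; compounds at 15 concentrations with 0.75 uM PK11195 present. After 24 hr at 37 C, luciferase read by ONE-Glo luminescence.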

Sequence of Luciferin 4-monooxygenase (Photinus pyralis) (P08659 whole entry, looked up): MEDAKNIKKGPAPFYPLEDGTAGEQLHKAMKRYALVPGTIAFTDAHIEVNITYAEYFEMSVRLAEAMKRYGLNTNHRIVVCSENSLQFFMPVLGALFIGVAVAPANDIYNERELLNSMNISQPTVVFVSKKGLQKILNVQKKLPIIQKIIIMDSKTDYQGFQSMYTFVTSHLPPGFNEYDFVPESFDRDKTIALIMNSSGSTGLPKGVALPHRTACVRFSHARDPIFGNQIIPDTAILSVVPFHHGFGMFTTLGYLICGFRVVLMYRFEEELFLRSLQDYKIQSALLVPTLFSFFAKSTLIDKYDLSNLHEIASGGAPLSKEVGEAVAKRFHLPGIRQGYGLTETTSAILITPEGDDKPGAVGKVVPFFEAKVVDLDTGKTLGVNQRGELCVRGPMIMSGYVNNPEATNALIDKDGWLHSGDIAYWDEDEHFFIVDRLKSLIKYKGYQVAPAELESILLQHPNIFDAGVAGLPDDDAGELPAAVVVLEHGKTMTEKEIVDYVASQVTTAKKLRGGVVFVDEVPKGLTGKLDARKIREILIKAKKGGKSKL
Sequence of Thyrotropin receptor (Homo sapiens) (P16473 whole entry, looked up): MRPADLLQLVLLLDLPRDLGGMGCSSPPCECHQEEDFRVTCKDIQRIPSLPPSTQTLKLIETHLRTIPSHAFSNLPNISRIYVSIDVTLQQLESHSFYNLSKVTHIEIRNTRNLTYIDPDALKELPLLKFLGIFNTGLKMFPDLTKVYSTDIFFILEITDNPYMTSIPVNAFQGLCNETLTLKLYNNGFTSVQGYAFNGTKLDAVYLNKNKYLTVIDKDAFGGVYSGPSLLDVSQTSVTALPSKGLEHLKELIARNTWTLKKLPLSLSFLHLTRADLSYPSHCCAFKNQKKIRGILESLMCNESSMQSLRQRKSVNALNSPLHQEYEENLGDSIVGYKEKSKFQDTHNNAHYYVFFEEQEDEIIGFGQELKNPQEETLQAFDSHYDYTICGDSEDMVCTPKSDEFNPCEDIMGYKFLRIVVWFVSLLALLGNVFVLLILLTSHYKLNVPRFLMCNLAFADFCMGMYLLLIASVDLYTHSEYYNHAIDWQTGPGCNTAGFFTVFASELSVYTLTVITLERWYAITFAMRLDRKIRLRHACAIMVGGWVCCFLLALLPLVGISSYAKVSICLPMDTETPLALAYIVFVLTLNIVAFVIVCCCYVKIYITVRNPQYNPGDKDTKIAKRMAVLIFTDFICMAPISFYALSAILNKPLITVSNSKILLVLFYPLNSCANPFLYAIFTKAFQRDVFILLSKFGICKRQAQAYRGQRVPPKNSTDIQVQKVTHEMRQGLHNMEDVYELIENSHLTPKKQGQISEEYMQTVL
Sequence of Nuclear receptor subfamily 1 group I member 3 (Homo sapiens) (Q14994 whole entry, looked up): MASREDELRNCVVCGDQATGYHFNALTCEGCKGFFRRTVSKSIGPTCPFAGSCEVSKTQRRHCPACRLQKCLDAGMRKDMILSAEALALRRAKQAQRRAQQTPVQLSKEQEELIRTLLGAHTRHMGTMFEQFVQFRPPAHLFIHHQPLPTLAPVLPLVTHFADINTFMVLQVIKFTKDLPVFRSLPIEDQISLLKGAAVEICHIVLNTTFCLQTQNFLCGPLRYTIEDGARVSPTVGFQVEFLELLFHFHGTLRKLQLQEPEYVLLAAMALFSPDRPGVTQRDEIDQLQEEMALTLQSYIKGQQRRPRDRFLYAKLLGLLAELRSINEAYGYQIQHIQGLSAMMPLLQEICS

Structure (SMILES) | Potency [1] | Potency [2] | Potency [3] | Potency [4] | Potency [5] | outcome [6] | outcome [7] | outcome [8] | outcome [9] | outcome [10] | Potency [11] | Potency [12] | outcome [13] | outcome [14] | Potency [15] | outcome [16] | outcome [17] | outcome [18] | Potency [19]
C=C(C)[C@H]1CC=C(C)C(=O)C1 | inactive | inactive | inactive | inactive | inactive | inactive | inactive | inactive | inactive | inactive | inactive | inactive | inactive | inactive |  |  |  |  | 
O=S(=O)(O)c1ccccc1 | inactive |  | inactive | inactive | inactive | inactive | inactive | inactive | inactive | inactive | inactive | inactive | inactive | inactive | inactive | inactive | inactive |  | 
CCOC(=O)n1ccn(C)c1=S | inactive | inactive | inactive | inactive | inactive | inactive | inactive | inactive | inactive | inactive | inactive | inactive | inactive | inactive |  |  |  |  | 
Cc1ccc(S(=O)(=O)N=C=O)cc1 | inactive | inactive | inactive | inactive | inactive | inactive | inactive | inactive | inactive | inactive | inactive | inactive | inactive | inactive | inactive | inactive | inactive |  | 
CN(C)c1ccc(Cc2ccc(N(C)C)cc2)cc1 | inactive | inactive | inactive | inactive | inactive |  | inactive | inactive | inactive |  | inactive | 22 µM (active) and 21.9 µM (active) | inactive | inactive | inactive | inactive |  |  | 
c1ccc2c(c1)Cc1ccccc1-2 | inactive | inactive | inactive | inactive | inactive | inactive | inactive | inactive | inactive | inactive | inactive | inactive | inactive | inactive |  |  |  |  | 
CCCCCCCCCCO | inactive | inactive | inactive | inactive | inactive | inactive | inactive | inactive | inactive | inactive | inactive | inactive | inactive | inactive |  |  |  |  | 
CC(CCO)CC(C)(C)C (configuration not stated) | inactive | inactive | inactive | inactive | inactive | inactive | inactive | inactive | inactive | inactive | inactive | inactive | inactive | inactive |  |  |  |  | 
CN(C)c1ccc(O)c2c1C[C@H]1C[C@H]3[C@H](N(C)C)C(=O)C(C(N)=O)=C(O)[C@@]3(O)C(=O)C1=C2O |  | inactive | inactive | inactive | inactive | inactive | inactive | inactive | inactive | inactive | inactive | inactive | inactive | inactive |  |  |  | inactive | inactive
